# Measured values from PubChem BioAssay.
# Activity calls are given as the source filed them. Unless noted, the rule behind the calls is not given here.
# Assays:
# [1] = compounds altering circadian rhythm period length – cell-based, LOPAC library, luminescence reporter (AID 2774); conditions: circadian reporter cells, at 7 µM, actives lie on both sides;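 note: values are relative to mean of DMSO wells on each plate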
# [2] = system: Hepatitis C virus NS3 helicase; experiment: blockers of NS3h binding to ssDNA – biochemical, fluorescence polarization, LOPAC1280 library, primary screen (AID 687035; in the data active = inhibition above about 37%); conditions: Purified HCV NS3 helicase, Cy5-dT15 ssDNA binding fluorescence polarization; stronger effect = higher value; concentration not given here
# [3] = compounds altering Cy5-DNA-NS3h complex signal – biochemical, LOPAC1280, artefact control for HCV NS3 helicase inhibitor project (AID 687037); conditions: Cy5-DNA-NS3h complex fluorescence interference counterscreen
# [4] = viability loss with induced miR-34 in A549 – imaging, A549 dox-inducible miR-34, nuclei and caspase counts, primary screen (AID 1347080;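 active = compounds whose cell count with miR-34 switched on is under 0.7 times the count with it off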); conditions: A549 miR-34 inducible, Hoechst nuclei count, 48 h
# [5] = blockers of cellular phospholipid synthesis – cell-based, LOPAC library, screen 4, primary screen (AID 1347384); conditions: animal cells, phospholipid biosynthesis inhibition screen; at 10 µM
# [6] = galactose survival enhancers in mitochondrial complex I cybrids – cell-based, galactose medium, ATP luminescence, primary screen (AID 1645843;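 active = z-score of at least 1.8 in each of two replicates, scored against plate mean and spread of sample wells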;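 note: positive z means more ATP and so rescue of galactose-driven cybrid death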); conditions: complex I mutant cybrid cells, 72 h, stronger effect = higher value
# [7] = MELAS cybrid and Rieske KO viability enhancers – cell-based, MELAS cybrids, Rieske KO mouse fibroblasts, CellTiter-Glo, primary screen (AID 1508586;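 active = mean z-score across replicates of 1.96 or higher in either the MELAS or the Rieske mutant cell line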;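 note: z relative to plate mean and SD of compound and empty wells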); conditions: low glucose
# [8] = stronger effect = lower value, cell number ratio, induced over uninduced
# [9] = measured here: relative caspase fold change +Dox/-Dox
# [10] = measured here: total cells with miR-34 induction, stronger effect = lower value
# [11] = measured here: total cells without miR-34 induction
# [12] = MELAS cybrid survival, CellTiter-Glo 48 h, stronger effect = higher value
# [13] = Rieske KO mouse fibroblast survival, CellTiter-Glo 72 h
SMILES,period change [1],inhibition [2],fluorescence ratio (interference) [3],"fold change [4, 8]","fold change [4, 9]","cell count [4, 10]","cell count [4, 11]",outcome [5],z-score [6],"z-score [7, 12]","z-score [7, 13]"
COC1=C(OC)C(=O)c2ccccc2C1=O,-0.205 h (inactive),-1% (inactive),1 (inactive),1.45 (inactive),1.7,1290,890,inactive,-1.04 (inactive),–,–
O=C(c1cc(O)c(O)c([N+](=O)[O-])c1)c1ccccc1F,0.055 h (inactive),5% (inactive),0.9 (inactive),1.18 (inactive),1.45,7010,5940,inactive,-0.165 (inactive),–,–
Cc1cn([C@H]2C[C@@H](N=[N+]=[N-])[C@@H](CO)O2)c(=O)[nH]c1=O,0.06 h (inactive),-1% (inactive),0.9 (inactive),1.13 (inactive),1.91,8200,7230,inactive,0.445 (inactive),–,–
COc1ccccc1N1CCN(CCCNc2c(C)c(=O)n(C)c(=O)n2C)CC1,-0.1 h (inactive),-5% (inactive),1 (inactive),0.886 (inactive),2.76,8920,10100,inactive,0.025 (inactive),–,–
CCCCCCCCCCCCCCSCC(=O)O,-0.08 h (inactive),-2% (inactive),1 (inactive),0.985 (inactive),1.37,9840,9990,inactive,-0.24 (inactive),–,–
O=C(O)c1cc(=O)cc(C(=O)O)[nH]1,-0.025 h (inactive),0% (inactive),1 (inactive),0.984 (inactive),1.62,10200,10300,inactive,0.285 (inactive),–,–
CCNC(=O)[C@H]1O[C@@H](n2cnc3c(N)nc(NCCc4ccc(CCC(=O)O)cc4)nc32)C(O)[C@H]1O (some centres undefined),0.1 h (inactive),0% (inactive),1 (inactive),0.963 (inactive),1.23,9660,10000,inactive,0.485 (inactive),–,–
Fc1ccc(CN(C2=NCCN2)c2c(Cl)cccc2Cl)cc1,-0.015 h (inactive),1% (inactive),1 (inactive),0.978 (inactive),0.985,8870,9060,inactive,-0.75 (inactive),–,–
CCCn1c(=O)[nH]c(=O)c2[nH]cnc21,0.09 h (inactive),-1% (inactive),1 (inactive),0.996 (inactive),1.45,9630,9670,inactive,0.47 (inactive),–,–
CC1(C)CCC(NC(=O)[C@@H](N)CCC(=O)O)CC1,-0.095 h (inactive),-6% (inactive),1 (inactive),1.1 (inactive),1.15,11000,9970,inactive,0.125 (inactive),–,–
CC(=O)SC1CC2=CC(=O)CC[C@]2(C)C2CC[C@@]3(C)C(CC[C@@]34CCC(=O)O4)C12 (some centres undefined),0.045 h (inactive),-4% (inactive),1 (inactive),1.07 (inactive),1.82,7810,7280,inactive,1.24 (inactive),–,–
O=c1ccc2c(OCCCCc3ccccc3)c3ccoc3cc2o1,–,0% (inactive),1 (inactive),1.08 (inactive),1.92,8160,7580,inactive,-0.515 (inactive),–,–
COc1ccc(CCn2nnnc2C2(c3ccc(C)cc3)CC2)cc1,–,-4% (inactive),1.1 (inactive),1.09 (inactive),0.893,8770,8010,inactive,-0.23 (inactive),–,–
COc1cc(N)c(Cl)cc1C(=O)OCCN1CCCCC1,–,-5% (inactive),1 (inactive),1.11 (inactive),1.42,10600,9550,inactive,0.695 (inactive),–,–
C[C@](Cc1ccc(O)c(O)c1)(NN)C(=O)O,–,-4% (inactive),1 (inactive),0.947 (inactive),1.36,9110,9620,inactive,-1.02 (inactive),–,–
Nc1ccc(-c2ccc3ccccc3n2)cc1,–,-2% (inactive),1 (inactive),1.1 (inactive),1.06,7600,6930,inactive,-1.29 (inactive),–,–
COc1cc(C(O)CO)ccc1O (centres undefined),–,-1% (inactive),1 (inactive),0.99 (inactive),1.37,9940,10000,inactive,0.42 (inactive),–,–
O=c1cc(-c2ccccc2F)[nH]c2cc3c(cc12)OCO3,–,-7% (inactive),0.9 (inactive),1.11 (inactive),0.744,1710,1540,inactive,-0.62 (inactive),–,–
CC(=O)/C=C1\C(=O)N(C)c2ccccc21,–,-2% (inactive),0.9 (inactive),0.98 (inactive),1.31,6920,7060,inactive,-1.48 (inactive),–,–
Clc1ccc(N2CCN(Cc3cc4ccccn4n3)CC2)cc1,–,-6% (inactive),0.9 (inactive),1.01 (inactive),1.14,9670,9570,inactive,-1.08 (inactive),–,–
Cc1cc(NC2CCCCC2)nc(-n2nc(C)cc2C)n1,–,-5% (inactive),1 (inactive),1.09 (inactive),0.728,9360,8610,inactive,-1.04 (inactive),–,–
C=CCNc1ncnc2ccc(Br)cc12,–,0% (inactive),1 (inactive),0.949 (inactive),0.896,7410,7810,inactive,-1.29 (inactive),–,–
OCC1O[C@H]([S-])[C@@H](O)C(O)[C@@H]1O.[Au+] (some centres undefined),–,36% (inactive),1 (inactive),0.895 (inactive),0.924,6430,7180,inactive,-1.29 (inactive),–,–
Cc1cc2c(cc1Cl)N(C(=O)Nc1ccc(Oc3cccnc3C)nc1)CC2,–,-2% (inactive),0.9 (inactive),0.93 (inactive),1.1,4820,5180,inactive,-1.26 (inactive),–,–
COc1ccc2c(c1)CCC1C2CC[C@@]2(C)C1CC[C@@H]2NCCCCCCN1C(=O)CCC1=O (some centres undefined),–,-3% (inactive),1 (inactive),1.08 (inactive),0.876,8060,7440,inactive,-1.29 (inactive),–,–
CC(C)c1cccc(C(C)C)c1N1C(=O)c2ccc(O)cc2C1=O,–,0% (inactive),0.9 (inactive),1.39 (inactive),0.841,1810,1300,inactive,0.3 (inactive),–,–
c1ccc2c(c1)CC(N1CCN(c3cccc4c3OCCO4)CC1)C2,–,-2% (inactive),1 (inactive),1.01 (inactive),1.01,8000,7890,inactive,0.255 (inactive),–,–

SMILES,period change [1],inhibition [2],fluorescence ratio (interference) [3],"fold change [4, 8]","fold change [4, 9]","cell count [4, 10]","cell count [4, 11]",outcome [5],z-score [6],"z-score [7, 12]","z-score [7, 13]"
CCOC(=O)C1=C(C)NC(C)=C(C(=O)OCC)C1c1c(F)c(F)c(F)c(F)c1F,–,-5% (inactive),0.9 (inactive),1.11 (inactive),0.622,5220,4680,inactive,-0.415 (inactive),–,–
N[C@H](C(=O)O)[C@H](Cc1ccccc1)C(=O)O,–,-1% (inactive),1 (inactive),0.97 (inactive),1.76,10400,10700,inactive,0.705 (inactive),–,–
O=C(c1ccc(Cl)cc1)N1CCN(c2ccc([N+](=O)[O-])c3ncccc23)CC1,–,0% (inactive),1 (inactive),0.912 (inactive),1.42,6530,7170,inactive,-1 (inactive),–,–
CN(CC[C@@H](Oc1ccc(C(F)(F)F)cc1)c1ccccc1)CC(=O)O,–,-2% (inactive),0.9 (inactive),1.05 (inactive),2.04,10800,10300,inactive,0.395 (inactive),–,–
CNCCc1cnc(CCC(c2ccccc2)c2ccccc2)[nH]1,–,-4% (inactive),1 (inactive),1.13 (inactive),0.656,5430,4810,inactive,-0.725 (inactive),–,–
C=C1C[C@@]23CC[C@H]4[C@@](C)(CCC[C@@]4(C)C(=O)OC4OC(CO)C(O)C(O)C4O)[C@@H]2CC[C@]1(OC1OC(CO)C(O)C(O)C1OC1OC(CO)C(O)C(O)C1O)C3 (some centres undefined),–,-1% (inactive),1 (inactive),1.06 (inactive),0.521,10700,10100,inactive,0.675 (inactive),–,–
Oc1ccc(/C=C/c2ccc(/C=C/c3ccc(O)cc3)c(Br)c2)cc1,–,-3% (inactive),1 (inactive),1.33 (inactive),1.11,3040,2280,inactive,0.44 (inactive),–,–
CCN(CC)CCNC(=O)c1ccc(NS(C)(=O)=O)cc1,–,-2% (inactive),1.1 (inactive),1.02 (inactive),0.826,10400,10100,inactive,0.325 (inactive),–,–
Cc1cc(Cn2cnc3c2C[C@@H](C(=O)O)N(C(=O)C(c2ccccc2)c2ccccc2)C3)ccc1N,–,0% (inactive),1 (inactive),1.01 (inactive),2.03,10300,10200,inactive,0.405 (inactive),–,–
OC[C@H]1OC(n2cnc3c(N[C@H]4CCC[C@@H]4O)ncnc32)[C@H](O)[C@@H]1O (some centres undefined),–,-3% (inactive),1 (inactive),1.03 (inactive),1.86,10800,10500,inactive,0.53 (inactive),–,–
NC[C@@H]1O[C@H](c2ccccc2)Cc2c1ccc(O)c2O,–,-3% (inactive),0.9 (inactive),0.966 (inactive),1.26,9490,9820,inactive,-1.3 (inactive),–,–
Nc1nc2c(ncn2[C@@H]2O[C@H](CO)[C@@H](O)[C@@H]2O)c(=O)[nH]1,–,-2% (inactive),1 (inactive),0.934 (inactive),1.54,8710,9330,inactive,4.94 (active),–,–
CN1Cc2sccc2C(c2ccc(O)c(O)c2)C1 (centres undefined),–,-3% (inactive),1 (inactive),1.06 (inactive),2.13,10300,9720,inactive,-1.25 (inactive),–,–
c1ccc2c(c1)CCC[C@H]2Nc1nc2ccccc2[nH]1,–,-3% (inactive),1 (inactive),1.09 (inactive),0.557,7820,7150,inactive,-0.675 (inactive),–,–
O=C(CCCCCN1CCN(c2ccccc2-c2ccccc2)CC1)NC1CCCc2ccccc21 (centres undefined),–,0% (inactive),1 (inactive),1.17 (inactive),1.11,6130,5250,inactive,-1.38 (inactive),–,–
CCCC(CCC)C(=O)OC1CC2CCC(C1)[N+]2(C)C (centres undefined),–,0% (inactive),1.1 (inactive),0.959 (inactive),1.54,9840,10300,inactive,-0.005 (inactive),–,–
O=C1NCc2c1c1c3ccccc3[nH]c1c1[nH]c3ccccc3c21,–,-1% (inactive),1 (inactive),1.15 (inactive),0.688,1560,1350,inactive,-0.89 (inactive),–,–
CC(=O)O[C@H]1Cc2ccccc2N(C(N)=O)c2ccccc21,–,-4% (inactive),1 (inactive),0.953 (inactive),1.06,10000,10500,inactive,0.61 (inactive),–,–
CSc1ccccc1N1CCN(CCCCCC(=O)NC2CCCc3ccccc32)CC1 (centres undefined),–,-5% (inactive),1 (inactive),0.986 (inactive),1.19,7020,7120,inactive,-1.29 (inactive),–,–
O=c1[nH]c(=S)[nH]c(-c2ccccc2)c1Cc1c(O)ccc2ccccc12,–,0% (inactive),1 (inactive),0.946 (inactive),1.58,8710,9210,inactive,0.53 (inactive),–,–
Nc1nc(OCC2CCCCC2)c2[nH]cnc2n1,–,-2% (inactive),1 (inactive),1.47 (inactive),1.19,7330,4990,inactive,-0.68 (inactive),–,–
C=C1C[C@@]23CC[C@H]4[C@@](C)(CCC[C@@]4(C)C(=O)O)[C@@H]2CC[C@]1(O)C3,–,-3% (inactive),1 (inactive),0.931 (inactive),1.06,9720,10400,inactive,0.98 (inactive),–,–
Brc1c(Br)c(Br)c2[nH]cnc2c1Br,–,0% (inactive),1 (inactive),1.11 (inactive),2.37,3750,3380,inactive,-1.17 (inactive),–,–
O=C(C=Cc1ccc2ccccc2n1)c1ccncc1,–,–,–,0.681 (active),0.506,2580,3790,–,–,0.232 (inactive),1.5
CC(C)c1cc(-c2ccc(F)c3ccccc23)nc(N)n1,–,–,–,0.949 (inactive),0.444,7570,7980,–,–,-0.214 (inactive),0.0729
OCc1ccc(OC2OC(CO)C(O)C(O)C2O)cc1 (centres undefined),–,–,–,0.984 (inactive),0.233,8280,8420,–,–,-0.247 (inactive),-0.122
